# High-throughput results deposited in PubChem BioAssay by National Center for Advancing Translational Sciences (NCATS).
# CXXC DNA block: MLL CXXC-DNA interaction inhibition; MLL-CXXC / FITC-HOXA9 DNA fluorescence polarization; Potency, µM (top dose mostly 115 µM), inactives show top-dose activity change, negative = inhibition, hits mostly inhibitors; 0.037% of 290,000 active; AID 2662; active means well fitted inhibition curve with a large enough effect in the polarisation, with a control signal flat, not every such curve was filed as active; inconclusive means small, poorly fitted or top-dose-only effect, or effect the other way, or a change in a side signal; inactive means no such curve, though single readings can be large or run the other way; the % refers to the polarisation; further: potency means the concentration at half of the fitted maximal effect
#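 Fluorescence polarization: 7 uM MLL-CXXC (stock) preincubated 5 min with compounds, then 50 nM fluorescein-HOX-A9 DNA (stock) added; 30 min ambient. Buffer 50 mM Tris-HCl pH 7.5, 50 mM NaCl, 1 mM DTT, 0.05% BSA.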
# Menin-MLL FL inh: displaces fluorescein MLL peptide from human menin; AID 1766; Fluorescence polarization, fluorescein-MLL peptide displacement from menin; 290,000 tested, under 10 active; FP activity change, % at 61.4 µM; active means well fitted curve in the direction sought with a large enough effect in the polarisation, not every such curve was filed as active; inconclusive means small, poorly fitted or top-dose-only effect, or effect the other way, or a change in a side signal; inactive means no such curve, though single readings can be large or run the other way; the % refers to the polarisation; further: % of control where 0% means no effect
# Menin-MLL TR inh: inhibitors of human menin-MLL interaction, mutant MLL peptide; O00255; Menin + Texas Red MLL mutant peptide, fluorescence polarization; Potency, µM (top dose mostly 61.6 µM), without a hit: at the top dose FP activity change, negative = inhibition, usual class: inhibitors; 0.23% of 270,000 active; active means well fitted inhibition curve with a large enough effect in the polarisation, with a control signal flat, not every such curve was filed as active; inconclusive means small, poorly fitted or top-dose-only effect, or effect the other way, or a change in a side signal; inactive means no such curve, though single readings can be large or run the other way; the % refers to the polarisation; further: potency means the concentration at half of the fitted maximal effect; % of control where 0% means no effect
# Akt phos inh: inhibitors of Akt phosphorylation; 0.32% of 360,000 active; activity change, % for hits at 50 µM; Neuro2A IGF-stimulated pAkt S473 HTRF, 20 min; stronger effect = lower value; in the data active means activity change below about -80%; inconclusive means mostly about -51% to -80%; further: on the % scale 0 is the no-effect control and ±100 the full control effect
#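 Single-point screen (50 µM final compound) in Neuro2A cells stimulated 20 min with 6 nM IGF at 37 deg C. After lysis, Ser473-phosphorylated Akt read by HTRF (ex 330 nm, em 615/665 nm) as the 665/615 ratio.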
# IDH1 R132H inh: inhibitors of human mutant IDH1 R132H | O75874 | IDH1-R132H enzyme, NADPH consumption, diaphorase/resazurin fluorescence | Potency, µM (series often up to 76.6 µM), for inactives: at the highest dose activity change, negative = inhibition, usual class: inhibitors | 0.093% of 390,000 active; active means well fitted inhibition curve with a large enough effect; inconclusive means small, poorly fitted or top-dose-only effect; inactive means no such curve, though single readings can be large or run the other way; further: potency means the concentration at half of the fitted maximal effect; on the % scale 0 is the no-effect control and ±100 the full control effect; nearly all actives have a fitted effect of over 65% in size
#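 IDH1-R132H (0.5 ug/mL) preincubated 30 min with compound, then NADPH (0.016 mM) and alpha-KG (2 mM) added; 80 min at RT, pH 7.5. Remaining NADPH coupled via diaphorase/resazurin to fluorescence (540/590 nm); concentration-response curves normalized to no-enzyme control.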
# LDHA block: blocks human lactate dehydrogenase A; P00338; purified LDHA, NADH/diaphorase-resazurin fluorescence; stronger effect = lower value; activity change, % (values are at about 110 or 230 µM); 0.15% of 480,000 active; in the data active means activity change below about -30%; inconclusive means mostly about -25% to -30%;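 further: plate controls were DMSO wells for no effect and wells without enzyme for full effect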
#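 Enzyme activity of human lactate dehydrogenase 5 (2 nM; 0.06 mM NADH, 0.2 mM pyruvate, 5 min, RT) is measured via a resazurin/diaphorase fluorescence readout of residual NADH.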
# Active calls of the source: *; i = inactive; ? = inconclusive; . = no result given; [ ] = remark or other dose. Only some compounds are listed: those with a hit (about 0.54% of all), similar ones and a draw of the others.
SMILES,CXXC DNA block,Menin-MLL FL inh,Menin-MLL TR inh,Akt phos inh,IDH1 R132H inh,LDHA block
CN(Cc1ccc(Cl)c(Cl)c1)C(C(=O)NC1CC1)c1ccccc1 (configuration not stated),.,.,.,.,.,-2
C[C@@H]1CN([C@@H](C)CO)C(=O)c2cc(Br)cnc2O[C@@H]1CN(C)C(=O)CN(C)C,.,.,.,i,-6%,1
CCCCC(=O)N(CCOC)c1nnc(-c2ccc(OC)cc2)s1,5%,1,-11%,-103%*,3%,-4
Cc1cc(C)c2nc(Nc3nc(C(C)C)cc(=O)[nH]3)nc(C)c2c1,.,.,.,.,.,-32*
Cc1ccc(S(=O)(=O)N(Cc2cc3cc4c(cc3[nH]c2=O)OCCO4)CC2CCCO2)cc1 (configuration not stated),15%,6,?,-105%*,1%,-3
COc1cc(O)oc1C=Nc1ccc(Cl)cc1,3%,1,6%,-119%*,-2%,6
CS(=O)(=O)N1CCC(NC(=O)c2cnc3ccccc3n2)CC1,.,.,.,.,.,-4
Cn1c(NC(=O)c2ccc(Br)o2)cc(=O)n(C)c1=O,6%,-2,32%,-116%*,-2%,2
O=C(/C=C/c1ccccc1Cl)Nc1ccc2c(c1)C(=O)NC2=O,49%,0,?,i,-5%,-46*
CCN1CCN(CCOc2ccc(Cl)cc2)CC1,71%,-2,?,i,-7%,-34*
Fc1ccc(CSc2ncnc3sc4c(c23)CCCC4)cc1,1%,-1,-17%,-114%*,0%,-2
CC(=O)c1c(C)[nH]c(C(=O)NC2CCCCC2)c1C,-3%,3,1%,i,2%,2
CCCS(=O)(=O)N1CCN(CC2CC=CCC2)CC1 (configuration not stated),8%,0,-5%,i,13%,-31*
COc1cc2c(-c3cc(F)cc(F)c3)c(-c3ccsc3)oc(=O)c2cc1OC,.,.,.,i,-4%,-14
CC1CC(=O)c2cnc(Nc3cccc(C(F)(F)F)c3)nc2C1 (configuration not stated),10%,3,-10%,-104%*,3%,-9
CCN(CC)S(=O)(=O)c1ccc(NC(=O)C2COc3ccccc3O2)cc1 (configuration not stated),3%,1,12%,-121%*,4%,-10
COc1ccc(S(=O)(=O)N2CCN(CC3CC=CCC3)CC2)cc1 (configuration not stated),2%,0,0%,i,1%,-15
O=c1c(-c2nnc(SCc3ccc(Cl)cc3Cl)o2)cccn1Cc1ccccc1,46%,-2,.,-94%*,2%,-4
COc1ccc(NC(=O)CN(C)CC(=O)Nc2ccccc2SC)cc1,5%,-1,-2%,i,7%,-35*
CCOc1ccc2c(c1)cc(C(=O)Nc1ccccc1OCC)n2C,.,.,.,.,.,-33*
COc1ccc(OC)c(-c2csc(NC(=O)C3c4ccccc4Oc4ccccc43)n2)c1,11%,7,14µM*,i,-2%,-3
N#Cc1cnc2ncnn2c1N,.,.,.,.,.,12
C=CCn1c(SCC(=C)C)nc2c1c(=O)[nH]c(=O)n2C,-3%,2,.,i,14%,-4
Cc1nc2ccc(S(=O)(=O)NCC(=O)N3CCN(c4ccccn4)CC3)cc2s1,10%,4,9%,-117%*,6%,-8
C[C@H](O)[C@@H]1C(=O)N2CCc3ccc(-c4ccccc4)cc3[C@@H]2C[C@@H]1N(C)C(=O)c1cccnc1,.,.,.,i,-5%,-1
SMILES,CXXC DNA block,Menin-MLL FL inh,Menin-MLL TR inh,Akt phos inh,IDH1 R132H inh,LDHA block
COc1ccc(C(=O)Nc2ccc3oc(-c4ccncc4)nc3c2)cc1Br,.,.,.,.,.,-33*
CCCCC(=O)N(C)c1c(CC)nc2c(OCC(=O)N3CCOCC3)cccn12,.,.,.,i,.,-37*
CCc1ccc(CNC(=O)c2nccnc2N)s1,.,.,.,.,.,0
CN(C)CCNCc1ccc(OC2CCCC2)cc1,15%,1,-13%,-114%*,0%,-9
Nc1ccc(C2CCCc3nonc32)c2nonc12 (configuration not stated),8%,10,?,-113%*,5%,3
CCCN(Cc1ccccc1)C(=O)Cc1n[nH]c(=O)c2ccccc12,.,.,.,.,.,-2
CN1CCN(C(=O)C2CCCN(S(=O)(=O)c3ccc(Br)cc3)C2)CC1 (configuration not stated),-6%,.,.,i,2%,-6
CCc1ccc(NS(=O)(=O)c2ccc(C)c(C(=O)N3CCOCC3)c2)cc1,12%,.,.,i,-3%,-44*
c1ccc(-n2ncc3c(Nc4ccc5c(c4)OCO5)nc(NCC4CCCO4)nc32)cc1 (configuration not stated),.,.,.,.,.,4
O=C(COc1ccc2c(=O)c(Oc3ccc(F)cc3)coc2c1)NCc1ccccc1,.,.,.,.,.,-22
COc1ccc(NC(=O)Cc2c(Cl)cccc2Cl)cc1S(N)(=O)=O,.,.,.,.,.,0
COc1ccccc1OCc1ccc(C(=O)OCC2CCCO2)o1 (configuration not stated),-8%,0,11%,-119%*,12%,-4
COc1ccc(N2C(N)=NC(N)=NC23CCCC3)cc1,-16%,3,14%,-106%*,1%,-8
CN(C)CCN1C(=O)C(O)=C(C(=O)c2ccco2)C1c1ccccc1F (configuration not stated),-1%,4,-4%,-121%*,11%,3
COc1cc(/C=C/C(=O)c2sc(C(C)(C)C)nc2C)cc(OC)c1O,.,.,.,.,.,88
O=C(COC(=O)CSc1nc2ccccc2o1)NC1CC1,.,.,.,.,.,13
COc1ccccc1N1CCN(C2CCN(C(=O)c3cccc(F)c3)CC2)CC1,-3%,2,-11%,i,14%,-32*
C=C(C)[C@@H]1CCC2(C(=O)OC)CC[C@]3(C)C(CCC4[C@@]5(C)C/C(=C\c6ccccc6OC)C(=O)C(C)(C)C5CC[C@]43C)C12 (some centres not stated),.,.,.,.,.,-1
COc1ccc2c(C)c(CCC(=O)NC3CCS(=O)(=O)C3)c(=O)oc2c1 (configuration not stated),.,.,.,.,.,1
CCOc1cc(S(=O)(=O)NCCc2ccc(OC)c(OC)c2)c(OCC)cc1-n1cnnn1,4%,-2,-4%,i,4%,1
CCn1c2ccccc2c2cc(CN3CCN(S(=O)(=O)CC)CC3)ccc21,20%,0,-8%,.,.,.
CC(CCC(C)[n+]1cccc(Br)c1)[n+]1cccc(Br)c1 (configuration not stated),.,.,.,.,.,-31*
